Assay outcomes: PubChem, several laboratories
An excerpt weighted towards active compounds, which were near 5.9% of everything screened.
HSP90 refold inh: HSP90 inhibitors, primary screen, cell lysate, luminescence; Heat shock protein HSP 90 (rabbit reticulocyte lysate; luciferase refolding); Rabbit reticulocyte lysate, luciferase refolding luminescence, 3 h; inhibition, % at 5.6 µM; actives 0.91% (n = 290,000); AID 1789, 2009;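 active = inhibition above the screen-wide mean plus 3 SD, computed separately per campaign, cut at about 16% in these data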;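 note: 0% = DMSO wells and 100% = 60 µM geldanamycin wells; inhibitors lower the luminescence because luciferase stays unfolded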
DAX1 inh: DAX1 (NR0B1) inhibitors, primary screen, cell-based, HEK293, Gal4-DAX1, luciferase luminescence; AID 504766, 2011; Nuclear receptor subfamily 0 group B member 1 (Homo sapiens), P51843; actives 0.99% (n = 340,000); HEK293 Gal4-DAX1 luciferase reporter; inhibition, % at 6.75 µM;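 active = inhibition above the mean over all tested compounds plus 3 SD, cut at about 4.2% in these data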;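 note: 0% = DAX1-transfected cells with DMSO and 100% = empty-vector control cells with DMSO; inhibition shows as a rise in luminescence from relieved DAX1 repression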
GAA850 FXN act: FXN promoter activators, primary screen, cell-based, luciferase luminescence, HEK293 lucGAA850. HEK293 lucGAA850 FXN promoter luciferase reporter, 24 h; percent of 10 µM SAHA response. activation, % at 6 µM. actives 0.56% (n = 360,000). AID 540364, 2011;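 active = activation above the average of all compounds screened plus 3 SD, cutoff fixed separately per campaign, cut at about 7.5% in these data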;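 note: 0% = DMSO wells and 100% = 10 µM SAHA wells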
AHR act: AHR activators, primary screen, cell-based, luminescence, luciferase reporter, human; actives 2.5% (n = 320,000); Aryl hydrocarbon receptor (Homo sapiens), P35869; AID 2796, 2010; AHR-responsive luciferase reporter cells; activation, % at 5 µM; in the data active = activation above about 47%;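 note: 0% = vehicle wells and 100% = reference agonist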
Target sequence (P35869 whole entry, looked up): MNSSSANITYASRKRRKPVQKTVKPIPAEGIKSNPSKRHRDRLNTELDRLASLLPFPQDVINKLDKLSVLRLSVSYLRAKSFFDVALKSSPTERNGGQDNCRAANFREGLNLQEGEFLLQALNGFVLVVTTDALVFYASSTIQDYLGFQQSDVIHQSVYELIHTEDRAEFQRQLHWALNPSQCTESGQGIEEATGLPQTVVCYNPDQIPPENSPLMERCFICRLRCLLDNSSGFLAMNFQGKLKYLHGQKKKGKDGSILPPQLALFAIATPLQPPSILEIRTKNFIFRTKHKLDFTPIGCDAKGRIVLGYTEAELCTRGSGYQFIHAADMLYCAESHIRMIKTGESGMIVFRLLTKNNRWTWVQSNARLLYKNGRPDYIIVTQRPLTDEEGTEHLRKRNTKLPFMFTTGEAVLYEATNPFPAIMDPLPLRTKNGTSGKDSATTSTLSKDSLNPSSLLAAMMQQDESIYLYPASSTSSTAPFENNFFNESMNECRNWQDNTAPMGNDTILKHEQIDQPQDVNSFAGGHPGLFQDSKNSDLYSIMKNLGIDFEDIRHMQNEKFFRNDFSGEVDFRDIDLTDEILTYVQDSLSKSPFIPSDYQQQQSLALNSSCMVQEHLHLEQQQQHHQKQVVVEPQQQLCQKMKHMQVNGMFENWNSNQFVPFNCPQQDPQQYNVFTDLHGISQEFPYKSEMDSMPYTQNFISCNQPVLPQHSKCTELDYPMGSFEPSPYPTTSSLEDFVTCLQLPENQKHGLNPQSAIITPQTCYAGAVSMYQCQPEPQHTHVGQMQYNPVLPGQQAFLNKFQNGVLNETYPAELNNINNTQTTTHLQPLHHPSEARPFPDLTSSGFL
HSF1 activator: HSF-1 activators, primary screen, NIH3T3-HGL cells, MG132 stress, luminescence, single point; AID 504408, 2011; NIH3T3-HGL HSF-1 luciferase reporter, 8 h; 100% = twice DMSO control signal; actives 1.7% (n = 300,000); activation, % at 9 µM;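 active = mean replicate activation of at least 50% with a set share of replicates each reaching 50%; inconclusive = only one of those two conditions met; inactive = mean below 50% and too few replicates reaching it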;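 note: 0% = median of the neutral control wells and 100% = twice that signal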
HSF1 inh: HSF1 inhibitors in luciferase reporter cells, primary screen, cell-based, NIH3T3, luminescence; actives 0.77% (n = 300,000); activity change, negative = inhibition, % at 7.5 µM (by protocol); NIH3T3-HGL HSE-luciferase, MG132-induced, luminescence 8 h; active compounds read low;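 active = more than half of replicate wells show activity change below -50%, luminescence cut by over half; inconclusive = some wells, but at most half, below -50%; inactive = no replicate well below -50%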;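 note: luciferase reports HSF-1 transcriptional activity via heat shock element; 0% = median of DMSO wells and -100% = zero luminescence signal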
Active calls of the source: *; ? = inconclusive; nt = no result given.

SMILES | HSP90 refold inh | DAX1 inh | GAA850 FXN act | AHR act | HSF1 activator | HSF1 inh
CC1CCCN(S(=O)(=O)c2ccc3c(c2)OCCO3)C1 (stereo unspecified) | nt | 0 | 1 | nt | nt | nt
Cc1c(/N=C(\[O-])Nc2ccc(Br)cc2)sn[n+]1C | 5 | nt | 0 | -7 | -1 | -2
Cc1cccc(CNC(=O)C2CCC(=O)N(CC3CCCCC3)C2)c1 (stereo unspecified) | nt | 1 | 0 | nt | nt | nt
O=C(CSc1c2c(nc3ccccc13)CCCC2)NCc1ccco1 | 1 | -1 | 1 | 0 | 86* | 40
CC(C)(C)c1[nH]ncc1[N+](=O)[O-] | -4 | -1 | 4 | -1 | 52* | 9
ONC(=Nc1ccccc1Cl)c1ccccc1Cl | 2 | -1 | 2 | 6 | 13 | 5
CCc1ccccc1NC(=O)CC(c1ccc(OC)cc1)n1cccc1 (stereo unspecified) | -3 | 2 | -1 | 5 | 81* | 30
O=C(/C=C/c1ccc2c(c1)OCO2)Nc1nncs1 | 2 | nt | 2 | 89* | 53* | 22
COc1ccc(N2CCN(C(=O)c3ccccc3NS(=O)(=O)c3ccccc3)CC2)cc1 | -1 | 0 | 3 | 1 | 21 | 8
C/C(=N/NC(=O)c1cc2ccccc2cc1O)c1ccco1 | 2 | 0 | 2 | 11 | 93* | 95
CCn1c(O)c(N=NC(=O)CNc2ccc(C)cc2)c2ccccc21 | 2 | 0 | 0 | 67* | -8 | -10
O=C1c2ccccc2[C@@H]2C[C@H]3O[C@H]3CCN12 | nt | -1 | 0 | nt | nt | nt
COc1ccc(N(CC(=O)NC2CCCCC2)C(=O)c2ccc(C)s2)cc1OC | -2 | -1 | 4 | 2 | 71* | 20
COc1ccc(NC(C)=O)cc1NC(=O)C1CCN(C(=O)Nc2ccccc2)CC1 | nt | 1 | 2 | 3 | 1 | -3
C/C(=N\N=C(N)N)c1ccc(Cl)c(Cl)c1 | 2 | 0 | 6 | 18 | 1 | -2
Cc1ccc(NS(=O)(=O)c2cc(NC(=O)c3ccc4c(c3)NC(=O)CS4)ccc2Cl)c(C)c1 | 5 | -1 | 4 | 54* | 12 | -4
CC(=O)Nc1ccc(SC[C@H](CC(C)C)N2CCN(CCc3ccccc3)CCC2=O)cc1 | nt | 1 | -2 | 48* | -3 | 4
CCN(CC)c1ccc2cc(C(C)=O)c(=O)oc2c1 | 0 | -1 | 2 | 5 | 20 | 3
CCOc1ccccc1-c1nc(CN2CCCC2c2nccs2)c(C)o1 (stereo unspecified) | -2 | 0 | 2 | 6 | nt | nt
Cc1cc(=O)[nH]c(/N=C(\N)Nc2ccc3c(c2)OCCO3)n1 | -3 | 0 | 3 | 8 | 1 | 4
Cc1cccc(NC(=O)c2ccc3nccnc3c2)n1 | 6 | 1 | 3 | 48* | 3 | 6
COc1ccc(CNC(=O)CCC(=O)Nc2nnc(C(F)(F)F)s2)cc1 | -4 | 1 | 1 | 2 | -8 | -6
N#Cc1ccccc1NC(=O)CSc1nnc(-c2ccccc2)n1-c1ccccc1 | 1 | 0 | -2 | 65* | 1 | 2
Oc1ccc(-c2n[nH]c(=S)n2-c2ccc3c(c2)OCCO3)c(O)c1 | 16* | 0 | -2 | -2 | -38 | -22
CCc1nnc2cccc(Cl)n12 | -6 | 2 | 0 | 1 | 0 | -3
SMILES | HSP90 refold inh | DAX1 inh | GAA850 FXN act | AHR act | HSF1 activator | HSF1 inh
CCN1CC(C)(C)N(C(=O)c2ccccc2)CC1(C)C | nt | 1 | 0 | nt | nt | nt
O=C1NC(N2CCOCC2)=N/C1=C/c1ccc2c(c1)OCO2 | -1 | -1 | -1 | 54* | 8 | 1
Cc1ccc2cc(CN(Cc3ccco3)C(=S)NCC3CCCO3)c(=O)[nH]c2c1C (stereo unspecified) | -2 | 0 | -2 | 4 | 43 | 27
Cc1cccc(/C=N\NC(=O)c2ccc(Cl)cc2)c1O | 3 | -1 | -5 | 2 | 259* | 209
O=C(O)c1cccc(Cn2c(Cl)c(/C=N/NC(=O)c3ccc(O)cc3)sc2=O)c1 | -2 | 4.6* | 0 | 3 | 19 | 5
CC(C)[C@H](NC(=O)Cc1ccccc1)C(=O)OCc1cc(=O)n2c(n1)sc1ccccc12 | 5 | 0 | 0 | 3 | -78 | -72*
CC1Cc2ccccc2N1C(=O)C12CCC(C)(C(=O)C1)C2(C)C (stereo unspecified) | 5 | 2 | 4 | 5 | -71 | -63*
CC(NC(=O)c1ccc(N2CCCC2)c([N+](=O)[O-])c1)c1ccc(S(N)(=O)=O)cc1 (stereo unspecified) | -4 | 1 | 2 | -3 | 23 | -1
O=C(NC1CCN(C(=O)NCc2ccccc2)CC1)c1cccc(F)c1 | 2 | -2 | 0 | -1 | -22 | -5
CC(=O)c1c(C)[nH]c(C(=O)Nc2cc(S(=O)(=O)N3CCCCC3)ccc2C)c1C | nt | 0 | 0 | 4 | nt | nt
Cc1nc2nc(SCC(=O)C(C)(C)C)[nH]c2cc1Br | -3 | 0 | 3 | 47* | 13 | 4
CC1(C(=O)NS(=O)(=O)c2cccc(Cl)c2)CCN1C(=O)C1(c2ccccc2)CC1 (stereo unspecified) | nt | nt | 0 | nt | nt | nt
CCN(CC(=O)Nc1ccc(OC)cc1)C(=O)c1oc2c(Cl)cccc2c1C | nt | -1 | 1 | 53* | -2 | 1
COc1ccc(CC(=O)NC2CC(C)(C)NC(C)(C)C2)cc1OC | 4 | 1 | 2 | 0 | 18 | -1
Cc1nc(SCC(=O)c2ccccc2)c(C#N)c(-c2ccco2)c1C(=O)NCc1ccco1 | -2 | -2 | -2 | 4 | 76* | 52
O=C1N/C(=C/c2ccc(N3CCOCC3)o2)C(=O)N1c1cccc(Cl)c1 | -2 | -1 | 8.9* | -1 | 125* | 95
O=C(NC1CC1)C1=C[C@@H](c2ccc(C(F)(F)F)cc2)C[C@@H](OCCCCO)O1 | nt | 0 | 3 | 12 | -7 | 6
NNC(=O)c1ccc(Cn2cc(Cl)cn2)cc1 | -1 | -1 | 1 | 23 | 10 | -2
CCN(CC)C(=O)CN(Cc1ccccc1)S(=O)(=O)c1ccc(F)cc1 | 3 | 0 | -3 | 0 | -33 | -11
O=C(Nc1ccccn1)c1ccc([N+](=O)[O-])cc1Cl | -2 | 1 | 2 | 12 | 26 | 10
COc1ccc(CNC(=O)O[C@]23C[C@H]4C(=O)N(c5ccccc5)C(=O)[C@H]4C[C@@]2(O)CN(S(=O)(=O)c2ccc(C)cc2)C3)cc1OC | nt | 1 | 0 | nt | nt | nt
O=C(Oc1cccc2ccccc12)c1ccccc1 | nt | 7.1* | 1 | nt | nt | nt
O=C(C1=NN[C@@H]2C(=O)N(c3cccc(C(F)(F)F)c3)C(=O)[C@H]12)c1ccc2ccccc2n1 | -4 | 0 | 0 | 29 | -1 | -6
CC(=O)N1c2ccc(C)cc2C(c2ccccc2)CC1C (stereo unspecified) | -3 | 1 | 1 | 0 | 58* | 34
